Experimental findings from article PMC7862700, “An all-to-all approach to the identification of sequence-specific readers for epigenetic DNA modifications on cytosine” are described below.

Holding throughout (assay): DAPPL (digital affinity profiling via proximity ligation, sequencing); 10 mM Tris-HCl pH 7.5, 50 mM NaCl, 1 mM DTT, 4% glycerol, room temperature, 30 min; GST-TFs on glutathione beads, 16-mer random dsDNA library, 0.1% formaldehyde crosslink after washing; high values mean tight binding
What all share (conditions): protein: recombinant; tags: N-terminal GST; dsDNA, one strand shown

One assay deals with ELF1 (Homo sapiens, UniProt P32519 1-619). In outline: (§1)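 Binding signal is each hexamer's read frequency for a factor divided by its frequency in the tag-only sample. The factors were GST-fused human transcription factors from yeast, captured on glutathione beads, DNA-barcoded and pooled with that sample. Pools were incubated with 200 nmole of a random double-stranded 16-mer DNA library in Tris/NaCl/DTT/glycerol buffer at room temperature for 30 min, then washed, crosslinked with 0.1% formaldehyde, proximity-ligated with BsaI/T4 ligase (1 h, 37 °C), PCR-amplified and sequenced on an Illumina NextSeq500.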

The next assay has as its target T1, EHF (Homo sapiens, UniProt Q9NZC4 1-300).
T1 sequence: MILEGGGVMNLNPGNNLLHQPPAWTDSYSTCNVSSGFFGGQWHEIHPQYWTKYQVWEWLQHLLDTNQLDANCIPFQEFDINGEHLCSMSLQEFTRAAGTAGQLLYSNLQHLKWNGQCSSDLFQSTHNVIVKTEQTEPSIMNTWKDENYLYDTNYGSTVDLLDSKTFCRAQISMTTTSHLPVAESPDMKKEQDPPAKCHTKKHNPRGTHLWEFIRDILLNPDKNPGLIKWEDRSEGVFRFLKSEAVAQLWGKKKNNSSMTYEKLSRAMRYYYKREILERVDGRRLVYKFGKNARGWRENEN
In outline: as §1

In a further assay the target is T2, ELK3 (Homo sapiens, UniProt P41970 1-407).
T2 sequence: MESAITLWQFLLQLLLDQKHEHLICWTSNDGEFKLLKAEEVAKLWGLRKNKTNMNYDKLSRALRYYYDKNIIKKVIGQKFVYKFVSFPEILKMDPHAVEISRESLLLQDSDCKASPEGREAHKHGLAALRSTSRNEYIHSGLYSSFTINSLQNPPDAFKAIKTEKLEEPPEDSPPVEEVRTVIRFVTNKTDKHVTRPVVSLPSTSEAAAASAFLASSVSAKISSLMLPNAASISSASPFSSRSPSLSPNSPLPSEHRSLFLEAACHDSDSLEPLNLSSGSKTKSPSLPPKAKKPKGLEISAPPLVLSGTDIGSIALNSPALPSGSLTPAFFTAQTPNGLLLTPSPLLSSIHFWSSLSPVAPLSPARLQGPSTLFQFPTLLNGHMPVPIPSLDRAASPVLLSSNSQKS
In outline: as §1

In another assay the target is T3, ELK4 (Homo sapiens, UniProt P28324-2 1-405).
T3 sequence: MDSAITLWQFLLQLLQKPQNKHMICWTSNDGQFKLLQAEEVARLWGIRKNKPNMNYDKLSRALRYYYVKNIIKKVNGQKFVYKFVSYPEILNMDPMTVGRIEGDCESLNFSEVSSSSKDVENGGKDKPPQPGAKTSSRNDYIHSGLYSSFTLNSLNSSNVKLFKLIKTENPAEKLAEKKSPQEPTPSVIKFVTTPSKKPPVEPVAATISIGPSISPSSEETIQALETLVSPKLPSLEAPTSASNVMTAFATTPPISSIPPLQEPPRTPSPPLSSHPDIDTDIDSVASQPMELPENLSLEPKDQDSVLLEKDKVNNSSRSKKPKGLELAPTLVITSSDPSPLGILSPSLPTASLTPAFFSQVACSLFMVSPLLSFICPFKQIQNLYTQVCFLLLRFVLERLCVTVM
In outline:
as §1

The target of the next assay is CRX (Homo sapiens, UniProt O43186 1-299). In outline:
as §1

Another assay deals with T4, ETV3L (Homo sapiens, UniProt Q6ZN32 1-361).
T4 sequence: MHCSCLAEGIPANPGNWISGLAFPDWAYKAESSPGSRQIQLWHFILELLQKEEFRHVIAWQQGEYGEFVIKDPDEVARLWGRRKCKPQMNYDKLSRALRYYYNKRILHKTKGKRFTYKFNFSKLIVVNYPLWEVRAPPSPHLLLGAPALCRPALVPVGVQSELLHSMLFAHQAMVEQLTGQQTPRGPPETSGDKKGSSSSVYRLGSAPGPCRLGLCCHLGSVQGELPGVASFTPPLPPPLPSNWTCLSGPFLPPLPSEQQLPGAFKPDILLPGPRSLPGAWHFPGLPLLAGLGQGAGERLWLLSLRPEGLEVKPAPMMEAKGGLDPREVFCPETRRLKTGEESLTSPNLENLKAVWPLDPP
In outline:
as §1

A further assay concerns the target T5, ETV7 (Homo sapiens, UniProt Q9Y603 1-341).
T5 sequence: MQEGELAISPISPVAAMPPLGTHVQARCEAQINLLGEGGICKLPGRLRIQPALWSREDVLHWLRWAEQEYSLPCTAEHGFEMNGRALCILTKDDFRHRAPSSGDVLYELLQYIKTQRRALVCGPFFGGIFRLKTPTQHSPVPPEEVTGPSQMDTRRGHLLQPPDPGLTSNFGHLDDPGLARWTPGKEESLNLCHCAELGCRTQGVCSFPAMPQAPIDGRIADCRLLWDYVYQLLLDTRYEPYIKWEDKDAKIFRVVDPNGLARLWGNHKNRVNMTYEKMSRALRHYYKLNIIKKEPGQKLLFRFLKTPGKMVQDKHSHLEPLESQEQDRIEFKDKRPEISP
In outline: as §1

Another assay addresses T6, ELK1 (Homo sapiens, UniProt P19419 1-428).
T6 sequence: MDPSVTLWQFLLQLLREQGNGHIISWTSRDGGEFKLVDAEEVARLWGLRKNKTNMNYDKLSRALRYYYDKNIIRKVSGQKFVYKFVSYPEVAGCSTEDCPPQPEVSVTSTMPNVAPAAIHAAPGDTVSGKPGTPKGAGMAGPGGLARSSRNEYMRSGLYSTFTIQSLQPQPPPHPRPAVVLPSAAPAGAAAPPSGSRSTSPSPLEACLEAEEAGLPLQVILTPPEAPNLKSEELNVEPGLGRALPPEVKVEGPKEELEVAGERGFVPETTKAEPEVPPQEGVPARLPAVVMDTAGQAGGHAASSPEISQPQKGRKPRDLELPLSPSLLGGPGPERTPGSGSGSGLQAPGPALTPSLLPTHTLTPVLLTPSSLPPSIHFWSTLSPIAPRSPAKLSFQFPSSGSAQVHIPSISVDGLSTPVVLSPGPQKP
The method in brief: as §1

The next assay has as its target T7, FEV (Homo sapiens, UniProt Q99581 1-238).
T7 sequence: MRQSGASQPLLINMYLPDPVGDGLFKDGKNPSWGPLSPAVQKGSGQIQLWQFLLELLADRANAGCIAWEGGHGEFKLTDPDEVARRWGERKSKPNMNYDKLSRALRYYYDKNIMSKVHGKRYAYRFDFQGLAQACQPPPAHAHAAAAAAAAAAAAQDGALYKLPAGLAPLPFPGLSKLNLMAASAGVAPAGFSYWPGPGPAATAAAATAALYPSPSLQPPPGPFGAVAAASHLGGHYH
The method in brief: as §1

The target in the next assay is ETV1 (Homo sapiens, UniProt P50549 1-477). The method in brief:
as §1

A further assay deals with T8, GABPA (Homo sapiens, UniProt Q06546 1-454).
T8 sequence: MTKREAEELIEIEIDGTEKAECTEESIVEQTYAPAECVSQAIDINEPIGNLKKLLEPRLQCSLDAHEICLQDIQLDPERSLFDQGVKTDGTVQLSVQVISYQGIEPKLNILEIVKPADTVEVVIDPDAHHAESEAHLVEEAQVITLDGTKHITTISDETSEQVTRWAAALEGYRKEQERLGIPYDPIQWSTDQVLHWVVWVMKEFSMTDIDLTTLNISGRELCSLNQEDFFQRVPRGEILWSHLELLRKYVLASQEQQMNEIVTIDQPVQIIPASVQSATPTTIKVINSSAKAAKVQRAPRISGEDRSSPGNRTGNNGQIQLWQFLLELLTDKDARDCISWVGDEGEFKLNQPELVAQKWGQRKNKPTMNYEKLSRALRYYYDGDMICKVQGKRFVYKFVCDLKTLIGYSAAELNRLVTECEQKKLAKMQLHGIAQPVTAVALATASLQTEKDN
The method in brief: as §1

The target of the next assay is T9, ELF3 (Homo sapiens, UniProt P78545 1-371).
T9 sequence: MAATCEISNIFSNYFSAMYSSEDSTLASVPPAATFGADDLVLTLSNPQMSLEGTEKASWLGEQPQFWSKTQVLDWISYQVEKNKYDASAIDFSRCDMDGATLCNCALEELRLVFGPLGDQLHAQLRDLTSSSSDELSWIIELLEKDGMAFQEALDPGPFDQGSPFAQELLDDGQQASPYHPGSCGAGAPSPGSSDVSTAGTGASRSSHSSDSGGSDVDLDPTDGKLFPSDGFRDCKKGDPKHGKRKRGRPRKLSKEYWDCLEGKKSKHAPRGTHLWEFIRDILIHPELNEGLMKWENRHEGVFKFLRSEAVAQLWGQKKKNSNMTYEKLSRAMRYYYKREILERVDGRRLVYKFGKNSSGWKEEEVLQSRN
The method in brief:
as §1

A further assay concerns the target T10, ERF (Homo sapiens, UniProt P50548 1-548).
T10 sequence: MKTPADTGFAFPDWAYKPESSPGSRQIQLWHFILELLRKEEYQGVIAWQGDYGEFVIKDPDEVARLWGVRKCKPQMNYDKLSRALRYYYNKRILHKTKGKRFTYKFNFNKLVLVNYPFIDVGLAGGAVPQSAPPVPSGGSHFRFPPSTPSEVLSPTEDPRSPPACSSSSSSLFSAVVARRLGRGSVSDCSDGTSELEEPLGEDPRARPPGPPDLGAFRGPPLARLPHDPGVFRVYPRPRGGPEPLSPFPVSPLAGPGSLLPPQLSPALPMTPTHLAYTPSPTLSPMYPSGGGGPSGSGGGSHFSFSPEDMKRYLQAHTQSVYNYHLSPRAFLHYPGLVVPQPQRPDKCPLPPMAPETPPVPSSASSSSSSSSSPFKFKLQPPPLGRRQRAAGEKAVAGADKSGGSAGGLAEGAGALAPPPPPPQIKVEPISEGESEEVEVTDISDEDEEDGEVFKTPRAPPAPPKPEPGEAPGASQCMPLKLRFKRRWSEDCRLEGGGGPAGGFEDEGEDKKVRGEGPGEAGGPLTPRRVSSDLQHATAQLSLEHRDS
In outline:
as §1

In the next assay the target is T11, SPDEF (Homo sapiens, UniProt O95238 1-335).
T11 sequence: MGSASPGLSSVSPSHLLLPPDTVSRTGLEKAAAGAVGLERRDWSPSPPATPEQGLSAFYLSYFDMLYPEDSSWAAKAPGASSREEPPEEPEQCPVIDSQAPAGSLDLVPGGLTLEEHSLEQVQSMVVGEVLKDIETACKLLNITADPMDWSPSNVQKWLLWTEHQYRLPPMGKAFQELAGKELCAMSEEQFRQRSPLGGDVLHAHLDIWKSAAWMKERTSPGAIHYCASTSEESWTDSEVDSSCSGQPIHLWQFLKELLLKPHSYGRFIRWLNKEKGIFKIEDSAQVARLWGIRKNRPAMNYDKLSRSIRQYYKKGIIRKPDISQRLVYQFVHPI
In outline:
as §1

A further assay concerns the target T12, ELF5 (Homo sapiens, UniProt Q9UKW6-2 1-255).
T12 sequence: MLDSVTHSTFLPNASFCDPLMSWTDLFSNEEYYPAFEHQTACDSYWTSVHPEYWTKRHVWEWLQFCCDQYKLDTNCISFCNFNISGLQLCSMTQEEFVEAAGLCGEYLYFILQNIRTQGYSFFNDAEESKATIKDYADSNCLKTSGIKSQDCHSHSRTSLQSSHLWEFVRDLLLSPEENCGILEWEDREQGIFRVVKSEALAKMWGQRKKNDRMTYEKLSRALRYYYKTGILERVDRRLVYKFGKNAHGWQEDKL
The method in brief:
as §1

Another assay addresses ETV6 (Homo sapiens, UniProt P41212 1-452). The method in brief:
as §1

Sequence of CRX (O43186 whole entry): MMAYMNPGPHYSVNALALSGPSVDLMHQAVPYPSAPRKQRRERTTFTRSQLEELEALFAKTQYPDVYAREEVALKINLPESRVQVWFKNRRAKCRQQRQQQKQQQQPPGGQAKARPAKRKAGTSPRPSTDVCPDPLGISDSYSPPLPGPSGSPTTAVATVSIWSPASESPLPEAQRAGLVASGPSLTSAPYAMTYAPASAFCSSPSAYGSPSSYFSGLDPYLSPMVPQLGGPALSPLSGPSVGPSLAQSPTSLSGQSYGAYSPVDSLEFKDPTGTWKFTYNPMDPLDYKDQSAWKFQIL
Sequence of ETV1 (P50549 whole entry): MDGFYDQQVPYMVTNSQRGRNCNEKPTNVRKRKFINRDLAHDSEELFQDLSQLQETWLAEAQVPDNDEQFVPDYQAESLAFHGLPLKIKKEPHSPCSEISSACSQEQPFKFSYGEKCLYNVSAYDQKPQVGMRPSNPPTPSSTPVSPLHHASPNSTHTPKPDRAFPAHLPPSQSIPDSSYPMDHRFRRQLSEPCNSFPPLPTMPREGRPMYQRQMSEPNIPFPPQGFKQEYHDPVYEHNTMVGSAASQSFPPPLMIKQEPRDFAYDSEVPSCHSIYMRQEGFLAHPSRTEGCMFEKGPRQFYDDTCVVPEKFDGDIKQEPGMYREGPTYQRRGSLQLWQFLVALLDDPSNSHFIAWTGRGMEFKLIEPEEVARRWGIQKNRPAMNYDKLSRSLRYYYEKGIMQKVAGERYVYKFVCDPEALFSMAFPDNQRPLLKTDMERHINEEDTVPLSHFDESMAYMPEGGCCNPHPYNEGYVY
Sequence of ETV6 (P41212 whole entry): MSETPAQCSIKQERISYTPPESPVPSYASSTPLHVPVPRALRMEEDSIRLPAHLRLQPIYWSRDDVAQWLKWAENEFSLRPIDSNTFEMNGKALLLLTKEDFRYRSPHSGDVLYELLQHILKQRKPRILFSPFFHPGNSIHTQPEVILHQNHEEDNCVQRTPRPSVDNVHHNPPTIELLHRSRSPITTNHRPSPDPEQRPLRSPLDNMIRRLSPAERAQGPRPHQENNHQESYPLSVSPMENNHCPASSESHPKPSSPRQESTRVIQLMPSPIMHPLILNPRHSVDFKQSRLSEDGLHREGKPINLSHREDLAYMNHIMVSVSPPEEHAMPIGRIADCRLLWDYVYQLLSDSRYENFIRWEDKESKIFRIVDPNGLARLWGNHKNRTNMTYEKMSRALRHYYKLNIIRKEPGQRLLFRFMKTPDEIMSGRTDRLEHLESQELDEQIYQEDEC
Sequence of ELF1 (P32519 whole entry, the tested form may be a part): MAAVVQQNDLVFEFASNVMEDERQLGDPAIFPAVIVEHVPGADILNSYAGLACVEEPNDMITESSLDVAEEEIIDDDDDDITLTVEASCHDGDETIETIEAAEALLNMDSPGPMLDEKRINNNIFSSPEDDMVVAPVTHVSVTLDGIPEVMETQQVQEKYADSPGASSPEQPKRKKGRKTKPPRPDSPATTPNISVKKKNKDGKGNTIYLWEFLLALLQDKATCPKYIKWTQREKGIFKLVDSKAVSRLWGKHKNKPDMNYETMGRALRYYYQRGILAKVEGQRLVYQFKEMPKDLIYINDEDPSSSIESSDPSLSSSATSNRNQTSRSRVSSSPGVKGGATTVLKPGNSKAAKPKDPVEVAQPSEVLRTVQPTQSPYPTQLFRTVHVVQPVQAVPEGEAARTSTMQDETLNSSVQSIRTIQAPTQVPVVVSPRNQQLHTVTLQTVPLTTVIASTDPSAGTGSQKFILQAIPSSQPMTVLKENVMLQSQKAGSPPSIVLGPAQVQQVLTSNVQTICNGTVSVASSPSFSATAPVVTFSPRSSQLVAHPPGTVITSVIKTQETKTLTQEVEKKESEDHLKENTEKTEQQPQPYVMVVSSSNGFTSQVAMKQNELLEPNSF

As for TCTGAG, the binding signal with ELF1 is 1.01 fold enrichment (6-mer frequency, TF over GST control); with EHF it was 1.01 fold enrichment (6-mer frequency, TF over GST control); with ELK3, 1.01 fold enrichment (6-mer frequency, TF over GST control); with ELK4, 1.08 fold enrichment (6-mer frequency, TF over GST control); in the assay with CRX, 1.04 fold enrichment (6-mer frequency, TF over GST control); in the assay with ETV3L it was 1.01 fold enrichment (6-mer frequency, TF over GST control). The binding signal with ETV7 is 1.05 fold enrichment (6-mer frequency, TF over GST control).

For the sequence GTTGCC, the binding signal is 1.01 fold enrichment (6-mer frequency, TF over GST control) in the assay with ELK1; 1 fold enrichment (6-mer frequency, TF over GST control) in the assay with ELK3; 1.02 fold enrichment (6-mer frequency, TF over GST control) with FEV; 1.07 fold enrichment (6-mer frequency, TF over GST control) with ELK4; 1.05 fold enrichment (6-mer frequency, TF over GST control) in the assay with ETV1; 1.03 fold enrichment (6-mer frequency, TF over GST control) in the assay with ETV3L. Moreover, in the assay with ETV7, the binding signal was 1.04 fold enrichment (6-mer frequency, TF over GST control).

Take AAGCCA: the binding signal with ELK4 was 1.02 fold enrichment (6-mer frequency, TF over GST control); with CRX, 1.12 fold enrichment (6-mer frequency, TF over GST control).

Regarding GATTGA, the binding signal with ELK1 is 1.01 fold enrichment (6-mer frequency, TF over GST control); with CRX it was 1.11 fold enrichment (6-mer frequency, TF over GST control).

On to AGGTAA, for which the binding signal with ELK1 is 1.03 fold enrichment (6-mer frequency, TF over GST control); with GABPA, 1.02 fold enrichment (6-mer frequency, TF over GST control); with ELF3 it was 1.11 fold enrichment (6-mer frequency, TF over GST control); with CRX, 1.14 fold enrichment (6-mer frequency, TF over GST control); with ETV1 it was 1.02 fold enrichment (6-mer frequency, TF over GST control); with ERF it was 1.06 fold enrichment (6-mer frequency, TF over GST control). Further, the binding signal with SPDEF is 1 fold enrichment (6-mer frequency, TF over GST control); with ELF5 it was 1.01 fold enrichment (6-mer frequency, TF over GST control); with ETV6, 1.02 fold enrichment (6-mer frequency, TF over GST control).
